Most compounds without a hit are left out; they make up all but 19% or so of the library.
DT40 TDP1 CPT – growth inhibition of DT40 Tdp1-/-;hTDP1 cells with camptothecin (screen for TDP1 inhibitors) | Potency, µM (highest dose often 46.2 µM), inactives show top-dose activity change, negative = growth inhibition, hits mostly inhibitors | chicken DT40 Tdp1-/-;hTDP1 cells + 20 nM CPT, ATP luminescence, 48 h | 420,000 compounds, 12% hits; also: nearly all actives have a fitted effect of over 55% in size
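Cell growth measured by CellTiter-Glo luminescence after a minimum 48 h, 37 C compound exposure with 20 nM CPT in Tdp1-knockout DT40 cells stably expressing hTDP1, seeded 400/well; qHTS titration format.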
VP16 counter – inhibits Gal4-VP16 luciferase reporter, ROR gamma counter-screen. Drosophila S2 Gal4-VP16 UAS-luciferase, luminescence, 20 h. Potency, µM (highest dose often 53.6 µM), for the others: at the highest dose activity, negative = inhibition, actives largely listed as inhibitors. 310,000 compounds, 3.5% hits;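 also: Gal4-VP16 expression switched on by copper sulfate through the metallothionein promoter; nearly all actives have a fitted effect of over 50% in size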
TDP1 cell noCPT – qHTS for Inhibitors of human tyrosyl-DNA phosphodiesterase 1 (TDP1): qHTS in cells in absence of CPT. DT40 Tdp1-/- hTDP1 cells, no CPT, ATP luminescence, 48 h. Potency, µM (highest dose often 46.2 µM), inactives show at the top dose activity change, negative = growth inhibition, actives largely listed as inhibitors. 420,000 compounds, 15% hits; also: nearly all actives have a fitted effect of over 55% in size
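Compound effects on proliferation are scored in DT40 Tdp1-/-;hTDP1 cells in the absence of CPT. ATP levels (CellTiter-Glo luminescence) are recorded after a ≥48 hr, 37 °C incubation.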
RORgamma inh – ROR gamma (mouse) transcription inhibition; P51450; Drosophila S2 Gal4-RORgamma UAS-luciferase reporter, 20 h; Potency, µM (series often up to 53.6 µM), inactives show top-dose activity change, negative = inhibition, hits mostly inhibitors; 310,000 compounds, 5.4% hits; also: nearly all actives have a fitted effect of over 60% in size
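Luciferase reporter read in Schneider cells carrying Gal4-RORγ (mouse) and UAS-Photinus luciferase; cells given compound 1 h before 700 uM copper sulfate induction, then incubated 20 h at ambient temperature.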
TDP1 inh – blocks human tyrosyl-DNA phosphodiesterase 1; Q9NUW8; recombinant TDP1, AlphaScreen DNA substrate cleavage; Potency, µM (titrated, usually from 130 µM), without a hit: at the highest dose activity change, negative = inhibition, actives largely listed as inhibitors; 350,000 compounds, 0.28% hits; also: nearly all actives have a fitted effect of over 40% in size
Target sequence (Q9NUW8 whole entry, looked up): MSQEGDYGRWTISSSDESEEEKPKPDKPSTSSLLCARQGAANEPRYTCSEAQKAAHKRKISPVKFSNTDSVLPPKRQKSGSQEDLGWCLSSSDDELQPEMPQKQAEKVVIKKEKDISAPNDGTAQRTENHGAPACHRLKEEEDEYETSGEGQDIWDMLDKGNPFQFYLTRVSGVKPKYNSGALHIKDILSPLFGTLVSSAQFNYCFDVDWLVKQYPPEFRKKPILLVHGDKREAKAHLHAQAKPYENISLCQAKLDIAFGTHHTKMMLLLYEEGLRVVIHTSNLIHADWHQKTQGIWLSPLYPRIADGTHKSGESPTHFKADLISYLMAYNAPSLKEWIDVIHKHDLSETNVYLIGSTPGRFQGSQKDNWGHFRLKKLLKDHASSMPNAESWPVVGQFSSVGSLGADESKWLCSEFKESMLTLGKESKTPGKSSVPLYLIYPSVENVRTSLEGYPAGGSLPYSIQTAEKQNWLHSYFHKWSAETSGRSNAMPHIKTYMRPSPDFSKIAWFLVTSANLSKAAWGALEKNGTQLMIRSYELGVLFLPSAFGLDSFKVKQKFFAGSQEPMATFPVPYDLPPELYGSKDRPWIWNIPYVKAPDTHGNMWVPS
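Here, a 5' biotin and 3' phosphotyrosine-FITC DNA oligonucleotide reports Tdp1 activity: intact substrate bridges AlphaScreen beads, while cleavage leaves a 3' phosphate and drops signal. All incubations at room temperature.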
* = called active by the depositor; ? = inconclusive; . = no result shown; [ ] = dose if it differs, or a comment. Calls follow the shape of the dose curve; as a rule, active = well fitted curve in the direction sought with a large enough effect; inconclusive = small, poorly fitted or top-dose-only effect, or another doubt; inactive = no such curve, though single readings can be large; an effect the other way counts as inactive or inconclusive. % is scaled to controls: 0 for no effect and ±100 for the full control effect; potency is read from the fitted curve at half-maximal effect.

SMILES	DT40 TDP1 CPT	VP16 counter	TDP1 cell noCPT	RORgamma inh	TDP1 inh
Fc1ccc(N2CCN(c3ncnc4c3nnn4Cc3ccccc3Cl)CC2)cc1	?	.	14.6µM*	.	.
COc1ccc(N2CC(C(=O)Nc3ccc(S(=O)(=O)N4CCCCC4)cc3)CC2=O)cc1 (configuration not stated)	?	-5.0%	?	?	0.2%
O=C(Nc1cc(Cl)ccc1F)c1ccc(-n2cncn2)c([N+](=O)[O-])c1	-8.3%	.	?	.	.
CCN1CCN(C(=O)C2CCN(Cc3nc(-c4cccc(Cl)c4)oc3C)CC2)CC1	20.6µM*	-3.9%	16.4µM*	-32.7%	-1.3%
COc1ccc(NC(=O)CN2CCN(C(C)=O)CC2)cc1S(=O)(=O)N1CCOCC1	1.2%	.	1.6%	.	2.3%
Cc1ccc(-n2c(COc3ccccc3)nnc2SCC(=O)O)cc1	-4.1%	.	-3.9%	.	.
O=C(N/N=C/c1ccccc1Cl)c1ccc(F)cc1	7.3%	-1.3%	-0.7%	-51.3%	2.0%
CC(C)Cc1cc(C(C)(C)C)ccc1OC(=S)N(C)C	?	1.3%	?	12.6µM*	.
Cc1cc(-c2ccccc2)nc(N/N=C/c2ccccc2F)n1	?	17.8µM*	?	?	.
CC1CCN(c2ncnc3nc[nH]c23)CC1	?	-13.5%	?	?	5.4%
NCCCn1c(C(=O)c2cc(Cl)c(N)c(Cl)c2)c2ccc(C(F)(F)F)cc2[n+]1[O-]	?	.	18.4µM*	.	6.2%
NC(=O)c1ccsc1NC(=O)c1cc(=O)c2ccccc2o1	-15.3%	-8.7%	-24.0%	-1.7%	3.9%
O=C(CO/N=C/c1ccc(OC(F)F)cc1)NC1CCCC1	-20.5%	-3.7%	-27.1%	19.9%	2.6%
C=Cn1cc[n+](CC(=O)c2ccc(-c3ccccc3)cc2)c1	3.26µM*	-12.2%	2.31µM*	28.8%	.
COC(=O)c1ccc(C(=O)OC)c(NC(=O)CN2CCN(c3ccccc3)CC2)c1	?	4.6%	-26.3%	3.5%	1.0%
CCN(CC(=O)Nc1c(F)cccc1F)C(=O)C1CCN(S(=O)(=O)c2ccc(C)cc2C)CC1	-4.3%	.	-13.7%	.	8.1%[0.505 µM]
NS(=O)(=O)c1ccc(NC(=S)N2CCN(c3ccc(Cl)c(Cl)c3)CC2)cc1	6.51µM*	?	6.51µM*	?	4.5%
COC(=O)[C@@]12CCCN1[C@H](c1ccc(-c3ccc(OC)cc3)c(OC)c1)[C@@H]1C(=O)N(C)C(=O)[C@@H]12	4.11µM*	.	4.11µM*	.	2.1%
CCCc1n[nH]c(=S)n1Cc1ccco1	-3.6%	2.5%	-4.8%	1.9%	.
CN(C)Cc1cccc(-c2ccccc2)c1O	10.6%	.	11.0%	.	.
N=C(N)c1ccc(OCCCOc2ccc(C(=N)N)cc2Br)c(Br)c1	4.73µM*	.	3.76µM*	.	.
Cc1ccc(S(=O)(=O)N2CCCCC2)cc1C(=O)N1C(C)CCCC1C (configuration not stated)	?	.	13µM*	.	2.6%
O=[N+]([O-])c1ccc(/C=N/Nc2nc(N3CCOCC3)nc(N3CCOCC3)n2)cc1	.	-9.0%	.	-8.2%	7.1%
CCS(=O)(=O)c1ccc2oc(SCC(=O)Nc3ccc(OC)c(OC)c3)nc2c1	-2.7%	-1.9%	-14.8%	-2.7%	2.5%
Cc1cc([N+](=O)[O-])cc(C)c1OCC(=O)N/N=C/c1ccc(OC(=O)c2ccccc2)cc1	?	-14.9%	?	-0.3%[10 µM]	-1.1%
SMILES	DT40 TDP1 CPT	VP16 counter	TDP1 cell noCPT	RORgamma inh	TDP1 inh
CCN(Cc1nc2ccccc2c(=O)[nH]1)C(=O)c1cccc(OCc2c(C)noc2C)c1	?	.	16.4µM*	.	6.2%
C=CCn1c(-c2ccoc2C)n[nH]c1=S	-15.8%	?	-16.6%	?	4.5%
CCCn1c(/C=C/c2ccccc2)nc2ccccc21	?	?	23.1µM*	5.62µM*	-3.8%
Cc1ccccc1OCC(=O)NNC(=O)Nc1ccc(Cl)cc1	5.8µM*	1.4%	4.61µM*	-19.3%	2.0%
COCC(C)NC(=O)c1cc2cc(OC)ccc2[nH]1 (configuration not stated)	6.3%	1.0%	-3.8%	42.6%	1.2%
CCC(=O)Nc1nc2ccc(S(C)(=O)=O)cc2s1	-1.6%	3.9%	-2.0%	?	2.4%
COc1ccc(-c2nc(SCC(=O)Nc3ccc4c(c3)OCO4)c(-c3ccc(OC)cc3)[nH]2)cc1	-18.6%	.	-26.5%	.	-4.3%[12.3 µM]
CC1Sc2ccc(S(=O)(=O)NCc3ccccc3)cc2NC1=O (configuration not stated)	?	-7.2%	-16.9%	6.2%	-0.1%
Brc1cccc(CNCc2ccncc2)c1	6.7%	-4.0%	-16.7%	-1.2%	5.0%
Cc1nc(C)c(-c2csc(Nc3ccc(Cl)cn3)n2)s1	18.4µM*	.	?	.	.
CC(C)(C)CC(=O)NC(=S)N1CCCCCC1	5.3%	?	-5.5%	7.94µM*	-4.0%
O=[N+]([O-])c1ccccc1/C=C/c1ccc2ccccc2n1	-39.8%	1.9%	?	25.6%	.
Cc1ccc(C(=O)NCCCNC(=O)c2ccc(Cl)cc2)cn1	-0.8%	1.6%	?	-14.0%	-4.8%
Cc1cccc(C(=O)NC(=S)Nc2ccc(N3CCOCC3)cc2)c1	?	7.08µM*	?	3.98µM*	9.5%
CCCN(CC(=O)Nc1ccccc1C)C(=O)c1ccc(S(=O)(=O)N2CCC(C)CC2)cc1	-28.5%	.	?	.	-0.6%
COc1nc(-c2ccccc2)cc(-c2ccc(OC)c(OC)c2)n1	?	-12.5%	20.6µM*	-0.3%	0.0%
O=C(NC1CCCCC1)c1ccc([N+](=O)[O-])cc1	-16.3%	.	-22.8%	.	.
CC(=O)N1CCc2c(sc3c2c(=O)n(-c2ccc(C)cc2)c(=O)n3CC(=O)Nc2ccccc2)C1	?	.	16.4µM*	.	2.9%
Cc1ccc(N(CC(=O)N2CCN(c3ccccc3)CC2)S(=O)(=O)c2c(C)noc2C)cc1	?	.	?	.	0.0%
Oc1ccc(Cl)cc1C1=NNC(c2ccc(Cl)cc2)C1 (configuration not stated)	23.1µM*	15.8µM*	13µM*	8.91µM*	2.6%
Cc1cc(C)n(-c2nc(SCCN(C)C)c3c4c(sc3n2)COC(C)(C)C4)n1	22.4µM*	7.08µM*	17.8µM*	5.01µM*	2.0%
Cc1ccc(NS(=O)(=O)c2ccc(NC(=O)C3CC3)cc2)c(C)c1	?	25.1µM*	?	82.0%	2.6%
CC(C)C[C@H]1CN([C@@H](Cc2ccc(O)cc2)CN2CCC[C@@H]2CN2C(=S)NC[C@@H]2Cc2ccccc2)C(=S)N1CC1CCCCC1	16.4µM*	.	16.4µM*	.	.
COc1cc(Cl)ccc1OC(=O)c1cn(-c2ccccc2OC)c(=O)c2ccccc12	-9.3%	.	-19.4%	.	-2.9%
Cc1ccc(C(C)C)c(OCC(=O)NNCC(=O)Nc2cccc(F)c2)c1	14.6µM*	.	14.6µM*	.	0.7%
COc1ccccc1C(=O)NC(CCSC)C(=O)NNC(=O)c1ccccc1O (configuration not stated)	?	.	29.1µM*	.	0.7%
CCOc1ccc(C(=O)NNC(=O)c2cc(C)oc2C)cc1	2.8%	.	4.4%	.	6.2%
COc1ccccc1NC(=O)C1CCC(CNS(=O)(=O)c2ccc3c(c2)CC(C)N3C(C)=O)CC1 (configuration not stated)	10.3µM*	.	10.3µM*	.	-7.7%
